Screening data: PubChem, several laboratories
EWS-Fli block: EWS/Fli-driven NR0B1 reporter inhibitors, primary screen, A673 cells, NR0B1 luciferase, luminescence, MLPCN library; AID 651661, 2012; 350,000 tested, 0.67% active; viability-normalised; inhibition, % at 12.6 µM;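 active means mean inhibition of at least 50% after viability correction, with every replicate also passing that limit; inconclusive means mean reaches 50% but only one of two replicates passes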;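 further: firefly luciferase signal divided by Alamar Blue viability fluorescence both relative to DMSO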
HIV Env fusion: inhibitors of HIV-1 Env-driven cell-cell fusion, primary screen, HeLa-JRFL effector, CEM21 target cells, luciferase | inhibition, % at 12.3 µM | 360,000 tested, 1.1% active;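 active means mean replicate inhibition score of at least 50 and every replicate individually at or above 50; inconclusive means only one of the two criteria met; inactive means mean below 50 and not all replicates reaching 50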
PAX8 reporter: inhibitors of PAX8-driven TPO luciferase reporter, primary screen, RMG-I cells, single concentration; SteadyGlo, 24 h; inhibition, % at 12.6 µM; 360,000 tested, 1.2% active;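 active means mean replicate inhibition at least 60% with every replicate also reaching 60%; inconclusive means only one of the two criteria is met; inactive means mean below 60% and not all replicates reaching 60%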;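 further: luciferase light reporting Pax8 driven TPO promoter activity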
F508del corr: F508del CFTR correction, initial screen, CFBE line, single point. 350,000 tested, 0.36% active. CFBE cells, YFP halide quenching; stimulated with forskolin plus potentiator P3; % fluorescence drop versus neutral controls. activity (quench increase), % at 7.58 µM. AID 720511, 2013;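 active means mean added fluorescence quench of at least 8% versus neutral control, with both replicates also reaching 8%; inconclusive means only one of the mean or replicate conditions met; inactive means mean below 8% and not both replicates reaching 8%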;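 further: cells transiently co-express mutant CFTR-F508del with the halide-sensitive YFP; corrector assay measuring rescue of mutant channel to the surface after 24 h compound exposure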
GAA850 FXN act: FXN promoter activators, primary screen, cell-based, luciferase luminescence, HEK293 lucGAA850; HEK293 lucGAA850 FXN promoter luciferase reporter, 24 h; percent of 10 µM SAHA response; activation, % at 6 µM; 360,000 tested, 0.56% active; AID 540364, 2011;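 active means activation above the average of all compounds screened plus 3 SD, cutoff fixed separately per campaign, cut at about 7.5% in these data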
Of the large screens only hits and unclear results are named; the others gave an inactive call; [ ] = dose if it differs, or a comment. A selection: hits, their analogues and other compounds. The true share with any hit is near 2.5%.

COc1ccc(Cl)cc1NC(=O)CN(C)CC(=O)N1CC(=O)Nc2ccccc21	none (no result: HIV Env fusion)
O=C(c1ccc2c(c1)OCO2)N1C[C@H]2[C@@H](c3ccccc31)[C@H](CO)N2Cc1cccnc1	none (no result: HIV Env fusion, GAA850 FXN act)
O=C(Nc1ccc(F)c(Cl)c1)c1ccc2c(=O)n3c(nc2c1)CCCCC3	none (no result: EWS-Fli block, F508del corr)
CCOC(=O)c1cccc(NS(=O)(=O)c2ccc(NC(C)=O)cc2)c1	HIV Env fusion 106.0 (no result: EWS-Fli block, F508del corr)
COc1ccc(S(=O)(=O)N[C@@H]2C=C[C@H](CC(=O)N3CCN(c4ccccc4)CC3)O[C@@H]2CO)cc1	none (no result: GAA850 FXN act)
CCC(=O)N1[C@@H]2Cn3c(ccc(-c4cccnc4)c3=O)[C@H]1[C@@H](C(=O)N1CCc3ccccc3C1)[C@@H]2CO	none (no result: HIV Env fusion, GAA850 FXN act)
CCC(C)(C)NC(=O)C(c1ccc(C)cc1)N(CC1CCCO1)C(=O)c1csnn1 (centres undefined)	HIV Env fusion 72
CCOC(=O)c1ccoc1CN1CCN(S(=O)(=O)c2ccc(C)c(C)c2)CC1	none
COc1ccc(Cl)cc1NC(=O)CN(C)CC(=O)Nc1ccccc1N1CCOCC1	EWS-Fli block 62
COc1cc(C2c3cc4c(cc3C(OC3OC5COC(c6cccs6)OC5C(O)C3O)C3COC(=O)C23)OCO4)cc(OC)c1O (centres undefined)	EWS-Fli block 59.8, PAX8 reporter 68.6
O=C(NN=C1C2CC3CC(C2)CC1C3)c1ccccc1O	none
C[C@@H]1CN([C@H](C)CO)C(=O)Cc2cc(NC(=O)CCCCCC(=O)Nc3ccccc3N)ccc2O[C@H]1CN(C)S(C)(=O)=O	none (no result: GAA850 FXN act)
Cc1cccc(NC(=O)c2onc3c2CCCC3)n1	EWS-Fli block 71 (no result: HIV Env fusion)
N#CC(c1ccccc1O)N1N=C(c2ccccc2)CC1c1ccccc1 (centres undefined)	GAA850 FXN act 8.2
CCN(CC)S(=O)(=O)c1cccc(C(=O)NC(C(=O)NCCc2ccccn2)C(C)C)c1 (centres undefined)	none (no result: PAX8 reporter)
O=C(OCCC12CC3CC(CC(C3)C1)C2)c1ccc(NCc2cc(O)ccc2O)cc1	EWS-Fli block 67.9
O=C(c1ccccn1)N1C[C@H]2[C@@H](c3ccccc31)[C@@H](CO)N2C(=O)Nc1ccccc1	none (no result: HIV Env fusion, GAA850 FXN act)
CCN1[C@@H]2Cn3c(ccc(C4=CCCCC4)c3=O)[C@H]1[C@@H](C(=O)NCCOC)[C@@H]2CO	none (no result: PAX8 reporter, F508del corr, GAA850 FXN act)
COc1ccc(CN(C)C[C@H]2OCCCC[C@H](C)Oc3ccc(NC(=O)Nc4ccc(C(F)(F)F)cc4)cc3C(=O)N([C@@H](C)CO)C[C@@H]2C)cc1	EWS-Fli block 71, HIV Env fusion inconclusive, PAX8 reporter 106 (no result: GAA850 FXN act)
COc1ccccc1CNc1nc(NCc2ccc3occc3c2)c2sccc2n1	HIV Env fusion 58
COC(=O)c1nn(-c2ccc3c(c2)CCN3C(C)=O)cc1O	HIV Env fusion 73 (no result: EWS-Fli block, PAX8 reporter, F508del corr)
NC(=O)c1cccc(-c2ccnc3c2CC(C(=O)NCc2ccco2)O3)c1 (centres undefined)	none
COc1cccc(S(=O)(=O)N(C)C[C@H]2OCc3ccccc3-c3c(n(C)c4ccccc34)C(=O)N([C@H](C)CO)C[C@H]2C)c1	PAX8 reporter 85.8 (no result: GAA850 FXN act)
Cc1ccc(S(=O)(=O)Nc2ccc3c(c2)C(=O)N([C@H](C)CO)C[C@@H](C)[C@@H](CN(C)Cc2ccncc2)OCCCC[C@@H](C)O3)cc1	none (no result: GAA850 FXN act)
O=C(NCc1ccccc1)C1Cc2c(-c3cccc(F)c3)ccnc2O1 (centres undefined)	EWS-Fli block 67, F508del corr 9.1
O=C(C(=O)N1CCC(CNS(=O)(=O)c2ccccc2OC(F)(F)F)CC1)c1cc2ccccc2o1	none (no result: GAA850 FXN act)
COc1ccc(NC(=O)c2nn(C34CC5CC(CC(C5)C3)C4)cc2[N+](=O)[O-])cc1	PAX8 reporter 128.3 (no result: HIV Env fusion)
O=S(=O)(c1ccc(F)cc1)N(CCO)CC(O)Cn1c2ccccc2c2ccccc21 (centres undefined)	HIV Env fusion 66 (no result: EWS-Fli block, PAX8 reporter, F508del corr)
Cc1cc(C(=O)CN2C(=O)C(=O)N(Cc3ccco3)C2=O)c(C)n1CCc1ccccc1	EWS-Fli block 53.9
CCCC(=O)Nc1ccc2c(c1)OC[C@@H](C)N(C(=O)CN(C)C)C[C@H](C)[C@@H](OC)CN(C)C2=O	HIV Env fusion 59[16.7 µM] (no result: GAA850 FXN act)
COc1cccc(S(=O)(=O)N2CCCCN3[C@H](CO)[C@H](c4ccc(C5=CCCCC5)cc4)[C@H]3C2)c1	none (no result: HIV Env fusion, GAA850 FXN act)
C[C@H](CO)N1C[C@H](C)[C@H](CN(C)S(=O)(=O)c2ccccc2)OCCCC[C@H](C)Oc2ccc(NC(=O)Nc3ccccc3)cc2C1=O	none (no result: GAA850 FXN act)
CCN(C[C@@H]1N[C@H](CO)[C@@H]1c1ccc(C2=CCCC2)cc1)C(=O)c1ccccc1	none (no result: HIV Env fusion, GAA850 FXN act)
CC1(C)Oc2ccc3ccc(=O)oc3c2C[C@H]1O[C@@H]1O[C@H](CO)[C@@H](O)[C@H](O)[C@H]1O	none
CCOC(=O)C1=C[C@@H](CC)N(S(=O)(=O)c2ccc(C)cc2)[C@H]1c1ccccc1	none (no result: GAA850 FXN act)
O=C(/C=C/c1ccccc1)NC(NC(=S)Nc1ccc(Cl)cc1Cl)C(Cl)(Cl)Cl (centres undefined)	none (no result: EWS-Fli block, HIV Env fusion, PAX8 reporter, F508del corr)
COC(=O)c1cnc(Oc2c(Cl)cc(N)cc2Cl)cc1C(F)(F)F	none
O=c1cc(O)c2sc3nc(-c4ccccc4)cc(C(F)(F)F)c3c2[nH]1	none (no result: EWS-Fli block, F508del corr)
CCOC(=O)c1cc([N+](=O)[O-])c([N+](=O)[O-])cc1NC(C)=O	EWS-Fli block 62.5 (no result: HIV Env fusion)
CO[C@@H]1CN(C)C(=O)c2cc(NC(=O)Nc3ccccc3)ccc2OC[C@@H](C)N(C(=O)CC2CC2)C[C@H]1C	none (no result: GAA850 FXN act)
CC(=O)CSc1ccc(-c2nc3cc(C)c(C)cc3[nH]2)cn1	EWS-Fli block 68.7, PAX8 reporter 68.5
CC(=O)Nc1ccc2c(c1)C(=O)N(C)[C@H]1CC[C@H](CC(=O)NCc3ccccc3)O[C@H]1CO2	none (no result: GAA850 FXN act)
CCCC#Cc1ccc([C@@H]2[C@@H](C#N)N(S(=O)(=O)c3cccc(F)c3)[C@H]2CO)cc1	PAX8 reporter 81 (no result: GAA850 FXN act)
O=C(c1ccc(F)cc1)N1CC(=O)N2[C@H](CO)[C@@H](c3ccc(C#CC4CCCCC4)cc3)[C@@H]2C1	none (no result: HIV Env fusion, GAA850 FXN act)
CC(C)N(C[C@@H]1[C@H](c2ccccc2)[C@@H](CO)N1S(C)(=O)=O)C(=O)CN(C)C	none (no result: HIV Env fusion, GAA850 FXN act)
